Compound activity as filed in PubChem BioAssay.
Tau FP inhib – qHTS for Inhibitors of Tau Fibril Formation, Fluorescence Polarization; K18 P301L tau heparin fibrillization, Alexa594 FP, 6 h; 280,000 tested, 0.39% active; Potency, µM (top dose mostly 57.7 µM), inactives show top-dose activity, negative = inhibition, usual class: inhibitors; Microtubule-associated protein tau (Homo sapiens), P10636; note: nearly all actives have a fitted effect of over 55% in size
Target sequence (P10636 561-689 P618L limits assumed): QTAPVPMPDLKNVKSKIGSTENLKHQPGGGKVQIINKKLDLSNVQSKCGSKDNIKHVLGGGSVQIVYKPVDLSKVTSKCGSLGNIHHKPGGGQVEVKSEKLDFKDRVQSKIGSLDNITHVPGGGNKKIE
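Read-out: fluorescence polarization of Alexa 594-labeled tau (0.24 uM), 555 nm excitation, 632 nm emission. Mixtures held 15 uM unlabeled K18 P301L, compound and 20 uM heparin, pH 7 acetate buffer, incubated 6 hr at 37 C.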
JMJD2E inh – qHTS Assay for Inhibitors of Human Jumonji Domain Containing 2E (JMJD2E); Lysine-specific demethylase 4E (Homo sapiens), B2RXH2; JMJD2E catalytic domain, FDH-coupled NADH fluorescence (FDH is formaldehyde dehydrogenase); Potency, µM (highest dose often 57.1 µM), for inactives: at the top dose activity change, negative = inhibition, usual class: inhibitors; 230,000 tested, 1.6% active; AID 2147, 2009; active = well fitted inhibition curve with a large enough effect, not every such curve was filed as active; inconclusive = small, poorly fitted or top-dose-only effect, or another doubt; inactive = no such curve, though single readings can be large or run the other way;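 note: 0% = wells with enzyme and -100% = buffer wells without enzyme; nearly all actives have a fitted effect of over 50% in size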
HPGD block – qHTS Assay for Inhibitors of HPGD (15-Hydroxyprostaglandin Dehydrogenase). Potency, µM, for the others: at the top dose activity change, negative = inhibition, usual class: inhibitors. AID 894, 2007. purified HPGD, NADH fluorescence kinetic, PGE2 substrate. 150,000 tested, 4.3% active; active = well fitted inhibition curve with a large enough effect, not every such curve was filed as active; inconclusive = small, poorly fitted or top-dose-only effect, or another doubt; inactive = no such curve, though single readings can be large or run the other way
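20 nM HPGD preincubated 15 min at room temperature with compound in 50 mM Tris-HCl pH 8, 0.01% Tween 20. Started with 1 mM NAD+ and 30 uM prostaglandin E2; NADH fluorescence (360/450 nm) read 5 times over 30-s intervals, last minus first.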
Tau fluor counter – Counterscreen qHTS for Inhibitors of Tau Fibril Formation, Fluorescence Polarization; tau K18 P301L Alexa594 fluorescence, heparin fibrillization; Potency, µM (doses to about 57.7 µM), for the others: at the top dose activity change, negative = decrease; 280,000 tested, 0.93% active; AID 1463, 2008; note: nearly all actives have a fitted effect of over 55% in size
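Human tau K18 P301L (15 uM unlabeled, 0.24 uM Alexa 594-labeled) in 100 mM sodium acetate pH 7 with 20 uM heparin, 6 hr at 37 C. ThT 30 uM added, 1 hr ambient; Alexa 594 FP and total fluorescence read at 555/632 nm.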
Tau fibril ThT – qHTS for Inhibitors of Tau Fibril Formation, Thioflavin T Binding. Microtubule-associated protein tau (Homo sapiens), P10636. AID 1460, 2008. recombinant tau K18 P301L, heparin-induced fibrillization, ThT fluorescence. Potency, µM (highest dose often 57.4 µM), without a hit: at the highest dose activity, negative = inhibition, hits mostly inhibitors. 270,000 tested, 2.1% active; note: nearly all actives have a fitted effect of over 55% in size
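Using a mix of unlabeled (15 uM) and Alexa 594-labeled (0.24 uM) tau K18 P301L, heparin-triggered fibrillization over 6 hr at 37 C was scored by ThT fluorescence.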
ALDH1A1 block – qHTS Assay for Inhibitors of Aldehyde Dehydrogenase 1 (ALDH1A1); AID 1030, 2008; Potency, µM (series often up to 75.3 µM), for the others: at the top dose activity, negative = inhibition, hits mostly inhibitors; Purified ALDH1A1, NADH fluorescence, propionaldehyde substrate; 220,000 tested, 7.3% active; active = well fitted inhibition curve with a large enough effect, not every such curve was filed as active; inconclusive = small, poorly fitted or top-dose-only effect, or another doubt; inactive = no such curve, though single readings can be large or run the other way;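 note: plate controls were no enzyme wells and a reference inhibitor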
Target sequence (P00352 whole entry, looked up): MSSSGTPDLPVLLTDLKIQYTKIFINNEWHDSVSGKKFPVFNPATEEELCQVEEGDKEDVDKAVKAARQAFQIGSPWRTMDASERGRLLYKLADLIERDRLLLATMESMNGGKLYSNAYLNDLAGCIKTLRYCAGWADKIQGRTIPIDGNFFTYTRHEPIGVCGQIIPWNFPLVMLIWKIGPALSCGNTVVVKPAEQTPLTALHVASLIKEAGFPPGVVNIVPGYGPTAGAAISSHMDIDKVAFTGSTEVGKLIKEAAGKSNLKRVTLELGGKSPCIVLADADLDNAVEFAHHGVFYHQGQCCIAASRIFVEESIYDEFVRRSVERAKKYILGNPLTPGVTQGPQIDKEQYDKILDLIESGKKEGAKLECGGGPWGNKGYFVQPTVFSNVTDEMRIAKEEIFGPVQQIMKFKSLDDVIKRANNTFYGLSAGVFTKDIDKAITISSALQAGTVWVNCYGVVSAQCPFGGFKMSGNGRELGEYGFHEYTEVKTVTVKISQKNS
* marks the source's active call; other numbers are inactive results; u = inconclusive; x = not tested or not shown; [ ] = another dose, or the depositor's remark. An excerpt weighted towards active compounds, which were near 9.9% of everything screened. Unless noted, calls come from the whole dose curve; as a rule, active = well fitted curve in the direction sought with a large enough effect; inconclusive = small, poorly fitted or top-dose-only effect, or another doubt; inactive = no such curve, though single readings can be large; an effect the other way counts as inactive or inconclusive. Unless noted, % is set by controls: 0 for no effect and ±100 for the full control effect; potency is the fitted concentration of half-maximal effect.

SMILES	Tau FP inhib	JMJD2E inh	HPGD block	Tau fluor counter	Tau fibril ThT	ALDH1A1 block
CCOc1cc(CNC(=O)NC2COc3ccccc3C2)cc(OCC)c1OCC (stereo unspecified)	0.0%	x	x	-12.1%	-12.2%	x
CCCSC1=N/C(=C/c2ccsc2)C(=O)N1c1ccccc1	-8.4%	u	-18.5%	-12.4%	-8.2%	14.1µM*
CCC(N)(C(=O)O)c1ccc(C(=O)O)cc1 (stereo unspecified)	-1.0%	x	x	-6.2%	-2.1%	2.3%
COc1ccc(/C=C2\N=C(C)OC2=O)cc1[N+](=O)[O-]	-14.5%	0.0%	x	-14.4%	u	17.8µM*
COc1ccccc1C(=O)C1CCCN(C(=O)CN2CCCCC2=O)C1 (stereo unspecified)	3.0%	-5.1%	x	3.0%	-8.0%	-6.5%
CSc1nnc(-c2cc3c(s2)-c2ccccc2CC3)o1	-1.7%	u	u	-24.9%	u	u
N#Cc1c(-c2ccco2)nc(SCc2ccc(F)cc2)[nH]c1=O	14.0%	-3.5%	10µM*	2.4%	6.3%	0.3%
O=S(=O)(Nc1ccc(Cl)cc1Cl)c1cc(Cl)ccc1Cl	x	x	u	x	x	2.1%
Cn1c(=O)c2c(nc(NCc3ccc4c(c3)OCO4)n2Cc2ccccc2)n(C)c1=O	14.3%	1.6%	-1.2%	-26.2%	-7.4%	u
CC(/C=N/NC(=O)CSc1ccccn1)=C\c1ccc(C(C)C)cc1	2.1%	-3.4%	-28.3%	-18.1%	u	25.1µM*
O=C(CCn1c(=O)c2cccn2c2cccnc21)NCc1ccccc1F	-2.6%	x	x	-4.5%	0.1%	x
COC(=O)c1cccc(NC(=S)Nc2ccc(Cl)c(Cl)c2)c1	u	6.6%	x	20µM*[quencher]	4.8%	x
O=C(CNc1cccc2ccccc12)N/N=C/c1ccc(OC(=O)/C=C/c2ccco2)cc1	1.6%	-2.1%	-4.8%	u	u	9.2%
CCOc1cc(CNCCSc2nnnn2C)ccc1OCc1ccc(Cl)cc1Cl	-0.5%	x	x	u	u	x
COc1cc(C2c3sc(=O)[nH]c3SC3C(=O)N(c4ccc(C)cc4)C(=O)C32)ccc1O (stereo unspecified)	1.7%	-5.1%	x	-11.4%	u	-7.6%
O=C(c1ccc(N2C(=O)C3CC=C(Cl)CC3C2=O)cc1)N1CCOCC1 (stereo unspecified)	-1.7%	3.0%	x	8.6%	2.8%	-2.4%
COc1cc(/C=N/Nc2nc(=O)[nH]nc2C)cc([N+](=O)[O-])c1O	0.5%	-13.0%	x	-23.6%	14.1µM*	x
Cc1ccc2oc3c(c(=O)c2c1)C(c1ccccc1F)N(CCCN(C)C)C3=O (stereo unspecified)	-1.1%	x	x	-5.4%	2.5%	x
CCOc1ccc(C(=O)N2CCCCCC2)cc1	4.5%	1.7%	2µM*	3.1%	-4.0%	-8.4%
CC(=O)N1[C@H](C)C=C[C@]1(Cc1ccccc1)C(=O)NCc1ccc(C)o1	1.2%	1.5%	14.1µM*	-5.4%	3.7%	u
N#CCC(=O)N1CCN(C=O)CC1	2.3%	4.9%	x	-1.6%	-1.5%	1.6%
COc1ccc2c(c1)CC/C(=C\Nc1ccc3c(c1)OCO3)C2=O	u	u	-29.8%	14.1µM*[quencher]	1.26µM*	2µM*
CN(C(=O)c1ccccc1)c1ccc(OCC(=O)NC2CCS(=O)(=O)C2)cc1 (stereo unspecified)	-7.3%	3.2%	-14.8%	-2.4%	u	14.1µM*
O=C(Nc1nccs1)c1cn(-c2ccccc2)nc1-c1ccccc1	u	-21.4%	-23.7%	u	-4.4%	u
O=C(Nc1cccc2cccnc12)[C@@H]1[C@@H](C(=O)O)[C@H]2CC[C@@H]1O2	x	x	0.0%	x	x	0.9%[13.5 µM]
SMILES	Tau FP inhib	JMJD2E inh	HPGD block	Tau fluor counter	Tau fibril ThT	ALDH1A1 block
COC(OC)c1nc(SCC(=O)Nc2cccc(Cl)c2)ncc1C(=O)O	-13.7%	-16.1%	x	-18.0%	u	28.2µM*
Cc1cccc(Nc2nnc(SCC(=O)Nc3cccc(S(=O)(=O)N4CCCCC4)c3)s2)c1	-25.3%	-2.5%	20µM*	12.6µM*[quencher]	-10.5%	u
CSc1ccc(S(=O)(=O)Nc2ccc(F)cc2)cc1	4.4%	0.2%	-9.1%	-14.5%	-4.1%	u
COC(=O)c1cccc(NC(=O)NC23CC4CC(CC(C4)C2)C3)c1	u	-23.8%	u	u	2.1%	31.6µM*
COCCCNC(=O)CCCN1C(=O)CCn2nc(-c3cn(C)c4ccccc34)cc21	-4.0%	x	x	-3.9%	-6.2%	x
C=COCCNC(=S)Nc1cccc(Cl)c1	-1.7%	1.8%	x	-0.8%	-3.1%	-7.0%
CSc1ccc(/C=N/NC(=O)CNc2ccc3ccccc3c2)cc1	-3.1%	-4.9%	-12.1%	14.1µM*[quencher]	5.01µM*	-7.5%
Cc1cc(N2CCN(C)CC2)nc2ccc(NC(=O)Nc3ccccc3Cl)cc12	u	x	x	14.1µM*[quencher]	14.1µM*	x
CCCCn1nnnc1SCC(=O)Nc1ccc2c(c1)OCCO2	-3.2%	2.0%	-7.5%	-14.0%	-13.4%	4.47µM*
COc1cc2c(cc1NC(=O)C(C)Sc1ccc(NC(C)=O)cc1)oc1ccccc12 (stereo unspecified)	u	4.8%	-19.8%	u	-1.2%	-3.2%
O=C(/C=C\C=C/c1ccc2c(c1)OCO2)N1CCCCC1	x	u	10µM*	x	x	u
CC[C@@H](Nc1ncnc2nc[nH]c12)C(=O)O	x	x	0.6%	x	x	-16.6%[13.5 µM]
COC1=C(Nc2ccccc2)C(=O)c2ccccc2C1=O	u	3.9%	10µM*	u	7.08µM*	2.24µM*
N#CC1=C(N)SC(N)=C(C#N)C1c1ccc(C(F)(F)F)cc1	-4.2%	12.6µM*	-27.9%	-25.2%	-13.6%	25.1µM*
Cc1ccc2c(c1)c1c(c(=O)n(-c3ccccc3C)c(=O)n1Cc1cccc(F)c1)n2C	4.1%	x	x	-11.8%	-4.8%	x
CCCN1CNc2c(c(=O)[nH]c(=S)n2CCc2ccc(OC)c(OC)c2)C1	-5.6%	-11.7%	x	4.9%	-2.1%	-3.8%
